Several values for one entry are separate records, joined by “and”; a condition that tells them apart may be missing. Equal entries are not always repeated. The whole screen tested about 5,500 compounds, of which about 2,000 (36%) were called active. Not shown: some 18% with an inconclusive outcome. No stated cut-off is given here; in the data, active means normalized growth mostly below about 0.91 (no sharp cut-off); inconclusive means no clear call, values can overlap the other calls; inactive means mostly above about 0.92. This is one part of the list.
Assay: chemical genetic growth profiling, strain panel (AID 1159580);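 further: tested at 20 µM; growth read once vehicle control cultures reached saturation at 30 °C; 1 = growth at the plate median or of vehicle wells; lower values mean less growth of the strain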
Details: S. cerevisiae deletion strains, growth OD

Measured: normalized growth

COC(=O)C[C@H]1C(C)(C)[C@@H](OC(C)=O)[C@@H]2CC3=C4CC(=O)O[C@@H](c5ccoc5)[C@]4(C)CCC3[C@@]1(C)C2=O (stereo partly specified)
inactive: locus YAL021C, strain ccr4, hits give low values 1.04 | locus YAL026C, strain drs2, hits give low values 0.998 | locus YAL030W, strain snc1, hits give low values 0.996 | locus YBL061C, strain skt5, hits give low values 0.991 | locus YBR009C, strain hhf1, hits give low values 1 | locus YBR021W, strain FUR4, hits give low values 1.01 | locus YBR023C, strain chs3, hits give low values 1 | locus YBR171W, strain sec66, hits give low values 0.996 | locus YBR229C, strain ROT2, hits give low values 0.997 | locus YBR231C, strain swc5, hits give low values 0.971 | locus YBR279W, strain paf1, hits give low values 0.999 | locus YCL011C, strain gbp2, hits give low values 1.01 | locus YCL016C, strain dcc1, hits give low values 1.01 | locus YCL029C, strain bik1, hits give low values 0.998 | locus YCL061C, strain MRC1, hits give low values 0.999 | locus YCL069W, strain vba3, hits give low values 0.984 | locus YCR088W, strain abp1, hits give low values 0.995 | locus YDL005C, strain med2, hits give low values 0.991 | locus YDL035C, strain GPR1, hits give low values 0.986 | locus YDL040C, strain nat1, hits give low values 0.995 | locus YDL074C, strain BRE1, hits give low values 0.996 | locus YDL101C, strain DUN1, hits give low values 1.02 | locus YDL185W, strain tfp1, hits give low values 1.01 | locus YDL192W, strain arf1, hits give low values 0.998 | locus YDR001C, strain nth1, hits give low values 0.997 | locus YDR069C, strain doa4, hits give low values 0.982 | locus YDR101C, strain arx1, hits give low values 0.976 | locus YDR137W, strain rgp1, hits give low values 0.997 | locus YDR159W, strain sac3, hits give low values 0.962 | locus YDR162C, strain NBP2, hits give low values 0.983 | locus YDR195W, strain ref2 0.938 | locus YDR297W, strain sur2, hits give low values 0.983 | locus YDR318W, strain mcm21, hits give low values 0.998 | locus YDR334W, strain swr1, hits give low values 0.99 | locus YDR335W, strain msn5, hits give low values 1 | locus YDR388W, hits give low values 1.01 | locus YDR392W, strain spt3, hits give low values 0.963 | locus YDR502C, strain sam2, hits give low values 1 | locus YEL003W, strain gim4, hits give low values 0.978 | locus YEL037C, strain rad23, hits give low values 0.989 | locus YEL061C, strain CIN8 (second series), hits give low values 0.99 | locus YER015W, strain faa2, hits give low values 1 | locus YER016W, strain bim1, hits give low values 0.995 | locus YER110C, hits give low values 1 | locus YER111C, strain swi4, hits give low values 1 | locus YER155C, strain BEM2 (second series), hits give low values 1.01 | locus YER155C, strain BEM2, hits give low values 0.997 | locus YER167W, strain BCK2, hits give low values 0.998 | locus YFR010W, strain ubp6, hits give low values 0.976 | locus YGL078C, strain dbp3, hits give low values 1.01 | locus YGL086W, strain mad1, hits give low values 1.01 | locus YGL167C, strain pmr1, hits give low values 1.01 | locus YGL173C, strain kem1, hits give low values 0.989 | locus YGL227W, strain vid30, hits give low values 0.993 | locus YGL240W, strain doc1, hits give low values 1 | locus YGL248W, strain PDE1, hits give low values 1 | locus YGL253W, strain hxk2, hits give low values 0.913 | locus YGR078C, strain PAC10, hits give low values 1.01 | locus YGR135W, strain pre9, hits give low values 1.02 | locus YGR252W, strain gcn5, hits give low values 1.01 | locus YHR013C, strain ard1, hits give low values 1.01 | locus YHR027C, strain rpn1, hits give low values 1 | locus YHR030C, strain SLT2, hits give low values 1 and 0.993 | locus YHR079C, strain IRE1 (second series), hits give low values 0.996 | locus YHR079C, strain IRE1, hits give low values 0.992 | locus YHR094C, strain hxt1, hits give low values 1 | locus YHR129C, strain ARP1, hits give low values 1.01 | locus YHR142W, strain chs7, hits give low values 0.988 | locus YHR200W, strain rpn10, hits give low values 1.01 | locus YIL066C, strain RNR3, hits give low values 1.01 | locus YIL073C, strain SPO22, hits give low values 1.02 | locus YIL125W, strain kgd1, hits give low values 0.993 | locus YIR030C, strain dcg1, hits give low values 1 | locus YJL092W, strain hpr5, hits give low values 0.996 | locus YJL095W, strain BCK1 (second series), hits give low values 1.01 | locus YJL095W, strain BCK1, hits give low values 1.04 and 0.984 | locus YJL115W, strain asf1, hits give low values 0.997 | locus YJL129C, strain trk1, hits give low values 0.952 | locus YJL134W, strain LCB3, hits give low values 0.998 | locus YJL154C, strain vps35, hits give low values 0.998 | locus YJL164C, strain tpk1, hits give low values 1.03 | locus YJL166W, strain qcr8, hits give low values 1 | locus YJL168C, strain set2, hits give low values 0.995 | locus YJL187C, strain SWE1 (second series), hits give low values 1.03 | locus YJL187C, strain SWE1, hits give low values 1.01 | locus YJR043C, strain POL32, hits give low values 0.987

From PubChem BioAssay AID1159580 (chemical genetic matrix, 2015)
